Test results taken from PubChem BioAssay.
Calls of active or inactive are those of the source.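 Rule for the calls, unless noted: active = NADPH fluorescence slope more negative than the mean of all samples by about 3 SD, 99.7% confidence; inactive = the rest.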

What was measured:
[1] = inhibitors of TNFa-induced NFkB p65 translocation, primary screen, imaging, HUVEC, MLSMR starter and 10KST1 sets (AID 438;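 active = inhibition above 20% together with a positive visual image hit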;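 note: compound added about 3h40 before a 20 min TNFalpha stimulation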;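 for inhibition: signal is the nuclear over cytoplasmic p65 intensity ratio per well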); settings: HUVEC TNFa-induced p65 nuclear translocation; cell count: measured here: nuclei count (cytotoxicity indicator), at 2.08 µM; inhibition: at 2 µM, stronger effect = higher value, 0% TNFa-plus-vehicle, 100% no-TNFa wells
[2] = reduction of polyQ htt aggregates in cells – imaging, exon1htt(103Q)mCFP cells, high-content imaging, primary screen (AID 483;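 active = visual image review flags a hit and inhibition of aggregation exceeds 20%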;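 note: compound exposure lasted 3 days before fixation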;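 for nuclei count: percent of the per-plate median nuclei count of sample wells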); settings: exon1htt(103Q)mCFP cell line, aggregate imaging, at 2 µM; inhibition of aggregation: stronger effect = higher value; nuclei count: measured here: cell count, toxicity
[3] = endothelial E-selectin expression blockers – imaging, HUVEC, immunofluorescence, MLSMR starter and 10KST1 sets, primary screen (AID 487;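 active = visually confirmed hit in the image check and inhibition above 20%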;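 for inhibition: signal is fraction of cell area covered by stained E-selectin grains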;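 for nuclei count: 100% = median nuclei count of all wells on the same plate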); settings: HUVEC TNFalpha-induced E-selectin immunofluorescence imaging, at 2 µM; inhibition: stronger effect = higher value; nuclei count: measured here: cell number, toxicity
[4] = target: Voltage-gated potassium channel subunit beta-2 (Rattus norvegicus) (UniProt P62483); experiment: inhibitors of rat Kvbeta2 reductase activity – biochemical, NADPH fluorescence, primary screen (AID 622;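 active = fluorescence slope higher than the sample average by over 3 SD, cut at about -0.22 in these data, passing the limit was not always enough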;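 note: slope of raw intensity against log time taken from 70 to 1610 s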); settings: recombinant KvBeta, 4-cyanobenzaldehyde reduction, at 10 µM, stronger effect = higher value
[5] = target: Voltage-gated potassium channel subunit beta-2 (Rattus norvegicus) (UniProt P62483); experiment: enhancers of rat Kvbeta2 NADPH turnover – biochemical, NADPH fluorescence, primary screen (AID 623); settings: Recombinant KvBeta, NADPH fluorescence decrease slope, 10 min; at 10 µM; stronger effect = lower value;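 note: fluorescence intensity change per second fitted from 20 to 320 s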
[6] = target: Alpha-2C adrenergic receptor (Homo sapiens) (UniProt P18825); experiment: compounds altering alpha2C-coupled GIRK flux – cell-based, HEK293 alpha2C/GIRK1/2, thallium flux, primary screen (AID 624;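 active = fluorescence slope after compound addition differing from the mean of all screened samples at 99.7% confidence, in either direction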;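 note: slope of fluorescence ratio to pre-addition baseline per second over 15 to 24 s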); settings: thallium flux BTC fluorescence, at 10 µM, actives lie on both sides
[7] = blockers of RIG-like receptor reporter activation – cell-based, Sendai virus stimulus, luciferase, 10K MLSCN set, TLR/RLR signaling modifier project, primary screen (AID 602276;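 active = inhibition at or above 50% at 10 µM; inactive = inhibition below 50%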;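 note: firefly luciferase from ISG56 promoter only with Renilla not read in this screen; 0% = Sendai virus plus DMSO and 100% = medium plus DMSO without virus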); settings: HEK293 RL24 IRF3 luciferase reporter, at 10 µM, stronger effect = higher value
[8] = TLR3 IRF3 reporter activation blockers – cell-based, poly I:C stimulus, luciferase, 10K MLSCN set, primary screen (AID 602277;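 active = inhibition of the reporter signal at or above 50%; inactive = inhibition below 50%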); settings: HEK293-TLR3 RL24 IRF3 luciferase reporter, at 10 µM, stronger effect = higher value

Sequence of Alpha-2C adrenergic receptor (Homo sapiens) (P18825 whole entry, looked up): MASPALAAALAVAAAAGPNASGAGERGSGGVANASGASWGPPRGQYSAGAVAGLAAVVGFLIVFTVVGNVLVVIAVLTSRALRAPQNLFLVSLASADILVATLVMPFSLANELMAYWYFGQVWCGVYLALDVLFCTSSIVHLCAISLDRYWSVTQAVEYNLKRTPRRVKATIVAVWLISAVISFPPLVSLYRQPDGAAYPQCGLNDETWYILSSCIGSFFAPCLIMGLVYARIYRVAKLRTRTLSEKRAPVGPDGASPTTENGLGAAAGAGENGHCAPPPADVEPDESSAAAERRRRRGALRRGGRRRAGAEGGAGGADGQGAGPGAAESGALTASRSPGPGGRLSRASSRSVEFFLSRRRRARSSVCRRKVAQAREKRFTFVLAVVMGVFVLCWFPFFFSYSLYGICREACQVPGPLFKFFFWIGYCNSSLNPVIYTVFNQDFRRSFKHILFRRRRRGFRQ
Sequence of Voltage-gated potassium channel subunit beta-2 (Rattus norvegicus) (P62483 whole entry, looked up): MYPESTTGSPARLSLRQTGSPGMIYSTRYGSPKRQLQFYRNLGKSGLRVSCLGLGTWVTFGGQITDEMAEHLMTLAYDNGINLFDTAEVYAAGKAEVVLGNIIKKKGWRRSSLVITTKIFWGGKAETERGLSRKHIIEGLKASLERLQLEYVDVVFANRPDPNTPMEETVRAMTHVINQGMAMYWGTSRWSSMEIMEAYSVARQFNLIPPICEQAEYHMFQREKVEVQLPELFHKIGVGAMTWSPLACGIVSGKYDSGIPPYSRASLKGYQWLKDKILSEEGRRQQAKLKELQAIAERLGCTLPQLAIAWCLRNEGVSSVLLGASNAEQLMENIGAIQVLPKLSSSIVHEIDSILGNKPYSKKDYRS

| SMILES | cell count [1] | inhibition [1] | inhibition of aggregation [2] | nuclei count [2] | inhibition [3] | nuclei count [3] | fluorescence slope [4] | NADPH fluorescence slope [5] | slope [6] | inhibition [7] | inhibition [8] |
| --- | --- | --- | --- | --- | --- | --- | --- | --- | --- | --- | --- |
| COCCn1c(SCc2csc(-c3ccccc3)n2)nc2ccccc21 | 639 | 7.2% (inactive) | -4% (inactive) | 97.2% | -24.6% (inactive) | 96.8% | -0.456 (inactive) | 7.6e-05 (inactive) | 0.00574 (inactive) | 1.52% (inactive) | -1.01% (inactive) |
| CC1CCN(Cc2ccc(-c3nn[nH]n3)cc2)CC1 | 582 | -2.9% (inactive) | 17.9% (inactive) | 96.8% | -29.4% (inactive) | 90.6% | -0.659 (inactive) | 2.2e-05 (inactive) | 0.00582 (inactive) | 15.7% (inactive) | 27.1% (inactive) |
| Cc1ccc(-c2ccc(=O)n(CCC(=O)NCCN3CCCCC3C)n2)cc1 (configuration not stated) | 216 | 4.2% (inactive) | -7.7% (inactive) | 86.5% | -4.1% (inactive) | 100% | -0.442 (inactive) | -2.5e-05 (inactive) | 0.00419 (inactive) | 1.11% (inactive) | 2.82% (inactive) |
| COc1ccc(OCC(=O)N2CCN(C(=O)COc3ccc(Br)cc3)CC2)cc1 | 665 | -28.3% (inactive) | -4% (inactive) | 108% | -13.6% (inactive) | 103% | -0.486 (inactive) | -3.9e-05 (inactive) | 0.00463 (inactive) | 18% (inactive) | 20.9% (inactive) |
| COc1cc(OC)cc(-c2nc(N)n[nH]2)c1 | 455 | 3.7% (inactive) | 0% (inactive) | 105% | -33% (inactive) | 104% | -0.411 (inactive) | -5.5e-05 (inactive) | 0.00517 (inactive) | 10.7% (inactive) | 12% (inactive) |
| COC(=O)c1ccc(-n2nnnc2SCc2nn[nH]n2)cc1 | 543 | -7.8% (inactive) | -11.5% (inactive) | 99.6% | -29% (inactive) | 130% | -0.35 (inactive) | 1.4e-05 (inactive) | 0.00668 (inactive) | -8.25% (inactive) | -3.28% (inactive) |
| Cc1ccc2cc(C(c3nnnn3CC3CCCO3)N3CCCC4(CCCCC4)C3)c(=O)[nH]c2c1 (configuration not stated) | 715 | 0.8% (inactive) | 23.8% (inactive) | 106% | -34% (inactive) | 112% | -0.618 (inactive) | -3.7e-05 (inactive) | 0.00614 (inactive) | 10.5% (inactive) | 16.9% (inactive) |
